{
  "source": "PubChem BioAssay (NCI)",
  "note": "The panel holds about 83,000 compounds, 20% with a hit somewhere; the sample as a whole holds those more often.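 Cells were grown in 96-well plates and exposed to the test compound at a single concentration for 48 hours; results are reported as percent growth, with values below 10 considered active.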 The source made the active and inactive calls.",
  "data": [
    {"test_system": "HL-60(TB) leukemia", "assay": "NCI-60 one-dose screen, 48 h (100 = growth as untreated, 0 = no growth, -100 = all killed)", "conditions": "10 µM unless noted", "values": [
      {"smiles": "O=C(COc1cccc(/C=C2\\CSc3ccc(Cl)cc3C2=O)c1)c1ccc(Cl)cc1", "growth": "79.2% (inactive)"},
      {"smiles": "CC(=O)Nc1ccc(C(=O)COc2cccc(/C=C3\\CCc4ccccc4C3=O)c2)cc1", "growth": "89.2% (inactive)"},
      {"smiles": "N/N=C(/Cc1ccccc1)NNC(N)=S", "growth": "97.8% (inactive)"},
      {"smiles": "Cn1cc(-c2nonc2-c2cn(C)c3ccc(F)cc23)c2ccccc21", "growth": "-24.3% (active)"},
      {"smiles": "CN(C)c1ccc(C(=C2C=CC(=[N+](C)C)C=C2)c2ccc(N(C)C)cc2)cc1", "note": "(tested in a mixture with another compound)", "growth": "-51.3% (active)"},
      {"smiles": "O=C(/C=C/c1ccc([N+](=O)[O-])o1)NNC(=O)c1cc2ccccc2cc1O", "growth": "1.21% (active)"},
      {"smiles": "CCCCCCCCCCC1CO1", "note": "(stereo not given)", "growth": "104% (inactive)"},
      {"smiles": "CCOC(=O)C/C(=N\\Nc1cc(=O)[nH]c2ccc(Br)cc12)C(=O)OCC", "growth": "-7.84% (active)"},
      {"smiles": "CC(C)(C)c1ccc(OCCOC(=O)CBr)cc1", "growth": "75.2% (inactive)"},
      {"smiles": "CN(Cc1cnc2nc(N)nc(N)c2n1)c1ccc(C(=O)NC(CCC(=O)O)C(=O)O)cc1Br", "note": "(stereo not given)", "growth": "45.2% (inactive)"},
      {"smiles": "COc1ccc(NC(=O)Nc2ccc(-c3ccc(OC)c(OC)c3)nc2C)cc1", "growth": "85.7% (inactive)"},
      {"smiles": "C[C@]12CC[C@@H]3c4ccc(OCC(=O)O)cc4CC[C@H]3[C@@H]1CCC2=O", "growth": "84.7% (inactive)"},
      {"smiles": "CC(=O)Nc1cc2c(cc1Cl)Cc1cc(Cl)ccc1-2", "growth": "114% (inactive)"},
      {"smiles": "C[C@]12CC[C@@H]3c4cc(OC(F)F)c(OS(N)(=O)=O)cc4CC[C@H]3[C@@H]1CC[C@@H]2OS(N)(=O)=O", "growth": "13.1% (inactive)"},
      {"smiles": "Cc1cc(N2CCCCC2)nc(N2CCN(CC(=O)Nc3ccc4c(ccn4Cc4ccccc4)c3)CC2)n1", "growth": "42.8% (inactive)"},
      {"smiles": "O=C(O)c1ccccc1NCc1ccco1", "growth": "102% (inactive)"},
      {"smiles": "CCOc1ccc(-n2nc(C(=O)NCc3ccccc3OC)nc2-c2cc(OC)c(OC)c(OC)c2)cc1", "growth": "19.1% (inactive)"},
      {"smiles": "CCSc1ccnc(N)n1", "growth": "108% (inactive)"},
      {"smiles": "COc1ccc(CN2CCc3c(Sc4ccccc4)nc(N)nc3C2=O)c(OC)c1", "growth": "14.3% (inactive)"},
      {"smiles": "CCCCS(=O)(=O)c1cc(Nc2ccc(O)c3c2C(=O)c2ccccc2C3=O)ccc1C", "growth": "75% (inactive)"},
      {"smiles": "CCCCC/C=C\\C/C=C/CCCCCCCCNC(=O)Nc1ccc([N+](=O)[O-])cc1", "growth": "4.75% (active)"},
      {"smiles": "COc1ccc(-n2[nH]c3c(cnc4ccccc43)c2=O)cc1", "growth": "97.3% (inactive)"},
      {"smiles": "Nc1ccc(C2=CC(c3ccc(Cl)cc3)N3C=CSC3=N2)cc1", "note": "(stereo not given)", "growth": "-19.3% (active)"},
      {"smiles": "COc1cnc2c(c1)C(=O)c1c-2n(CCCn2ccnc2)c(=O)c2cc(Cl)ccc12", "growth": "-26.1% (active)"},
      {"smiles": "OC(c1ccc(Cl)cc1)(c1ccc(Cl)cc1)C(O)(c1ccc(Cl)cc1)c1ccc(Cl)cc1", "growth": "51.2% (inactive)"},
      {"smiles": "CCCCC(CCCCCC(CCCC)NCc1ccc2c(c1)OCO2)NCc1ccc2c(c1)OCO2", "note": "(stereo not given)", "growth": "-76.6% (active)"},
      {"smiles": "CC(C)CSc1nc(NN)c(C#N)c(-c2ccccc2)n1", "growth": "106% (inactive)"},
      {"smiles": "Cc1cc(Cc2cc(C)cc(C(C)(C)C)c2O)c(O)c(C(C)(C)C)c1", "growth": "59.3% (inactive)"},
      {"smiles": "O=C(Nc1cccc(C(F)(F)F)c1)C(Cl)Cl", "growth": "94.1% (inactive)"},
      {"smiles": "C/C(CC(C)C)=N/NC(N)=S", "growth": "86.5% (inactive)"},
      {"smiles": "CCCCOC(=O)c1cccc([N+](=O)[O-])c1", "growth": "142% (inactive)"},
      {"smiles": "CC[C@H](C)[C@H](NC(=O)[C@H](CCCNC(=N)N)NC(=O)[C@H](Cc1c[nH]c2ccccc12)NC(=O)[C@@H](NC(=O)[C@H](CCCCN)NC(=O)[C@H](CCCCN)NC(=O)[C@@H](NC(=O)[C@@H](NC(=O)[C@@H](NC(=O)[C@H](CCCCN)NC(=O)[C@H](Cc1ccccc1)NC(=O)[C@H](CCCCN)NC(=O)[C@H](CCCCN)NC(=O)[C@H](Cc1ccccc1)NC(=O)[C@@H](NC(=O)[C@@H](N)CCCCN)[C@@H](C)CC)[C@@H](C)O)[C@@H](C)CC)[C@@H](C)CC)C(C)C)C(=O)N[C@@H](Cc1ccccc1)C(=O)NCC(=O)N[C@@H](CCCNC(=N)N)C(=O)N[C@@H](Cc1ccccc1)C(N)=O", "growth": "14.9% (inactive)"},
      {"smiles": "ICCC(c1ccccc1)(c1ccccc1)c1ccccc1", "growth": "43.4% (inactive)"},
      {"smiles": "COc1ccc(-c2nc(-c3cc(OC)cc(OC)c3)[nH]c2-c2ccc(OC)cc2)cc1", "growth": "30.1% (inactive)"},
      {"smiles": "CCCCCCC/C=C/[C@H]1O[C@]23C(=O)C[C@@]4(C[C@@H](OC5OC(CO)C(O)C(O)C5O)C[C@@H]4[C@H]2C=C1C)OC3=O", "note": "(stereo not given in full)", "growth": "-13.1% (active)"},
      {"smiles": "CCOC(=O)CSc1c([N+](=O)[O-])ncn1C", "growth": "91.4% (inactive)"},
      {"smiles": "O=[N+]([O-])c1cccc(-c2nc3sccn3c2-c2ccnc(NCCNS(=O)(=O)c3ccc(C(F)(F)F)cc3)n2)c1", "growth": "16% (inactive)"},
      {"smiles": "C[PH+](c1nc2ccccc2nc1[PH+](C)C(C)(C)C)C(C)(C)C.C[PH+](c1nc2ccccc2nc1[PH+](C)C(C)(C)C)C(C)(C)C.[Au+].[Cl-]", "note": "(stereo not given)", "growth": "12% (inactive)"},
      {"smiles": "Cc1ccc(-c2cc3nc(C(Cl)Cl)nc(-c4cccnc4)n3n2)cc1", "growth": "10.5% (inactive)"},
      {"smiles": "CC1(C)C(O)NC(Cl)=C(C#N)C1(C#N)C#N", "note": "(stereo not given)", "growth": "114% (inactive)"}
    ]}
  ]
}
